# Test results reported in PubChem BioAssay (NCI).
# This is part of a sample that, as a whole, favours compounds with a hit. Of some 79,000 tested, about 15% had one in any assay. Unmarked numbers belong to inactive results. Calls of active or inactive are those of the source. Cut-off read from the data, not from the text of the source: active = growth inhibition above about 70%; inactive = the rest.
# Experiments:
# [1] = NCI Yeast Anticancer Drug Screen. Data for the rad50 strain (AID 155);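 note: 0% = growth of vehicle-only cultures of the same strain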; settings: S. cerevisiae rad50 strain growth inhibition; at 50.0 µM; stronger effect = higher value
# Method in brief: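 Yeast carrying a defined DNA repair defect were exposed to test compounds, and growth was compared with vehicle-treated controls to give percent inhibition.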
# [2] = NCI Yeast Anticancer Drug Screen. Data for the mec2-1 strain (AID 157); settings: S. cerevisiae mec2-1 strain, at 50.0 µM, stronger effect = higher value
# Method in brief: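 Cells of the genetically defined mec2-1 yeast strain are incubated with test compound. Inhibition of growth is calculated against vehicle-treated controls.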
# [3] = NCI Yeast Anticancer Drug Screen. Data for the sgs1 mgt1 strain (AID 161);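 note: 0% = growth of cultures given vehicle only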; settings: S. cerevisiae sgs1 mgt1 strain, at 50.0 µM, stronger effect = higher value
# Method in brief: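 Mutant yeast exposed to compound; growth scored against vehicle-only wells.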
# [4] = NCI Yeast Anticancer Drug Screen. Data for the cln2 rad14 strain (AID 165);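 note: 0% = growth equal to vehicle treated cultures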; settings: S. cerevisiae cln2 rad14 strain, at 50.0 µM, stronger effect = higher value
# Method in brief: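 The screen exposed genetically defined yeast (cln2 rad14) to test compounds and scored growth inhibition relative to vehicle-treated controls.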
# [5] = NCI Yeast Anticancer Drug Screen. Data for the bub3 strain (AID 167); settings: S. cerevisiae bub3 mutant strain, at 50.0 µM, stronger effect = higher value
# Method in brief: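 Compounds were applied to a genetically altered yeast strain carrying a cell-cycle control defect. Growth inhibition was scored against vehicle-treated controls.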
# [6] = NCI Yeast Anticancer Drug Screen. Data for the mlh1 rad18 strain (AID 175); settings: S. cerevisiae mlh1 rad18 strain growth inhibition; at 50.0 µM; stronger effect = higher value
# Method in brief: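 Compound-treated yeast growth, normalised to vehicle controls. Strain bears defined DNA repair mutations.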
Compound,growth inhibition [1],growth inhibition [2],growth inhibition [3],growth inhibition [4],growth inhibition [5],growth inhibition [6]
CN(C)C(=O)Sc1ccc([N+](=O)[O-])cc1,4.75%,-12.8%,-14.6%,-45.5%,4.6%,-19.8%
O=S1(=O)C(c2cccc(C(F)(F)F)c2)=C(O)c2cc3ccccc3nc21,47.9%,21%,49.2%,33.2%,-4.6%,18.6%
CCC(C)C(CO)N=Cc1ccccc1O.O.[Cu] (centres undefined),65.3%,82.3% (active),74% (active),62%,80.2% (active),83.3% (active)
Nc1ccc(Cn2cnc3c(=O)[nH]cnc32)cc1,-11.7%,-6.45%,7.7%,-45.9%,6.85%,-5.4%
Oc1cccc(O)c1,0.8%,-1%,-1.1%,-12.2%,1.75%,33.1%
CC(=O)OC1OC(c2ccoc2)C[C@@]12C1CCC3O[C@]3(C)[C@]1(C)C[C@H](OC(C)=O)[C@H]2C (some centres undefined),-0.5%,-14.5%,-41.5%,-13.6%,-32.1%,-13.2%
OC1CCCCC1C1CCCCC1 (centres undefined),28.9%,4.45%,15.2%,22.3%,-4.4%,26.7%
COc1ccc2[nH]c(=O)oc(=O)c2c1,1%,1.25%,-7.5%,-33.9%,-16.4%,-2.8%
COc1ccc(C(=O)Oc2ccc(C)c(CC(Cl)(Cl)Cl)c2)cc1,-6.1%,-9.5%,6.75%,-12.3%,-6.35%,-14.4%
CCOc1c(Cc2ccccc2)c(=O)n2c3ccccc3n(CC)c2c1C#N,-4.75%,-6.05%,0.25%,-11.8%,-29.9%,-10.8%
O=C1c2ccccc2C(=O)c2c(Nc3ccc4c5c(cccc35)C(=O)c3ccccc3-4)cccc21,23.1%,6.25%,-14.2%,-31.7%,-8.4%,13.2%
CC1CC(=O)Oc2cc(O)c(O)cc21 (centres undefined),11.8%,7.9%,7.3%,4.4%,14.9%,16.9%
O=C1c2ccccc2-c2nc(-c3ccccc3)cc3c2c1nc1ccccc13,79% (active),51.7%,67.2%,64.8%,75% (active),-7.15%
CC1CCN(CCOC(=O)c2ccc(OC(C)C)cc2)C1 (centres undefined),8.1%,12.6%,24.4%,-10.5%,11.2%,12.1%
Clc1ccc(OCCSCCOc2ccc(Cl)cc2)cc1,8.85%,-17.8%,12.5%,-22.1%,0.9%,2.35%
O=C1C2CCCCC2C(=O)N1O (centres undefined),60.1%,-1.5%,18.8%,16.6%,1.45%,9.25%
Cc1ccc(N=NN(C)C)cc1,2.55%,3.65%,-9.55%,-2.6%,1.55%,33%
CCCCCNN,0.95%,-4.6%,-8.5%,9.55%,-6.75%,26.6%
N#CCCN(C1=NN(C(=O)CC(=O)Nc2ccccc2Cl)C(c2ccccc2)C1)c1ccc(Cl)cc1 (centres undefined),28.4%,19.1%,-10.1%,25.9%,16.1%,3.95%
CC12CCC3c4ccc(OC(=O)c5ccccc5)cc4CCC3C1CC(O)C2 (centres undefined),-5.5%,38.1%,50.2%,42.7%,69.6%,11.9%

Compound,growth inhibition [1],growth inhibition [2],growth inhibition [3],growth inhibition [4],growth inhibition [5],growth inhibition [6]
O=P(CCC(O)c1ccccc1)(c1ccccc1)c1ccccc1 (centres undefined),-7.45%,5.65%,-0.65%,0.5%,-9.6%,9.8%
CN1N=C(N)c2cn(C3OC(COP(=O)(O)O)C(O)C3O)c3ncnc1c23 (centres undefined),-16.2%,1.2%,4.7%,-22.8%,11.3%,-9.05%
O=C1/C(=C/c2ccc(Br)cc2)CCC/C1=C\c1ccc(Br)cc1,24.2%,13%,0.25%,-15.8%,-11.9%,13.9%
O=c1[nH]cc(N=Cc2ccccc2O)c(=O)[nH]1.[Cl][Pt],24.9%,9.05%,39%,3.35%,3.2%,0.4%
Cc1ccc(NC(=O)CCC(=O)C2Cc3ccccc3C2=O)cc1C (centres undefined),-16%,-7.55%,-5.05%,21.3%,1.65%,3.85%
O=C(C#Cc1ccccc1)[O][Sn]([c]1ccccc1)([c]1ccccc1)[c]1ccccc1,99% (active),99.2% (active),99.4% (active),99.2% (active),99.1% (active),99.2% (active)
ClCCCOc1ccccc1,21.5%,23.2%,22.6%,8.55%,-5.25%,11.6%
CC(=O)c1cccc(C)n1,29.8%,-6.05%,22.1%,18.2%,10.9%,36.7%
COC1OC(CO)C(O)C(OCc2ccccc2)C1OCc1ccccc1 (centres undefined),-4.35%,0.5%,-5.35%,-10.3%,-7.4%,-19.3%
N#CCCc1ccnc2ccccc12,1.7%,-6.4%,1.25%,-43%,-3.8%,-14.8%
Cc1ccc(C(=O)OCC2OC(Cl)CC2OC(=O)c2ccc(C)cc2)cc1 (centres undefined),22.6%,-13.7%,26.8%,-36%,2.85%,-8.3%
COc1ccccc1NC(=O)C1=C(C)NC(C)=C(C(=O)Nc2ccccc2OC)C1c1ccccc1OC,15.2%,-6.65%,-26.8%,17.1%,0.35%,1.85%
CCCOC(=O)c1ccccc1C=O,-12.1%,-3.5%,-18.6%,-49.9%,-10.3%,23.4%
CN(C)CCOC(=O)c1ccc(N)cc1,-6.35%,1.6%,-31.8%,-19.6%,23.1%,-8.35%
C=CC1CNCCC1CC(=O)OCC (centres undefined),-16.6%,-5.55%,3%,-12.4%,4.45%,-24.4%
N#Cc1c2nc3ccccc3nc2n2ccccc12,0.7%,19.4%,-18.9%,1.25%,1.15%,53.8%
COc1cc2c(c([N+](=O)[O-])c1)NC(=O)CC(C)S2 (centres undefined),-48.8%,-6.25%,21.9%,-9.4%,17.4%,-3.45%
O=c1[nH]c2ccccc2c(O)c1-c1ccccc1,6.95%,0.8%,-17%,-8.6%,-22.5%,0.65%
CN(Cc1cnc2nc(N)nc(N)c2n1)c1ccc(C(=O)NC(CCCCN)C(=O)O)cc1 (centres undefined),-0.05%,-9.4%,-0.05%,-15.8%,-2.05%,30.9%
